Screening data as filed in PubChem BioAssay.
POLB inh: DNA polymerase beta (human) inhibition | P06746 | Pol beta primer extension/strand displacement, fluorescence kinetic | Potency, µM (highest dose often 114 µM), inactives show at the highest dose activity change, negative = inhibition, hits mostly inhibitors | 340,000 compounds, 1.3% hits; further: potency means the concentration at half of the fitted maximal effect; on the % scale 0 is the no-effect control and ±100 the full control effect
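Kinetic readout of DNA synthesis with strand displacement by Pol beta. Compound and 10 nM enzyme sit 15 min at room temperature; 50 nM substrate starts the reaction, read immediately and at 10 min.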
WRN helicase inh: inhibitors of human WRN helicase; Q14191; WRN helicase unwinding, fluorescent forked duplex, kinetic; Potency, µM (titrated, usually from 114 µM), for the others: top-dose activity change, negative = inhibition, usual class: inhibitors; 360,000 compounds, 0.46% hits; further: potency means the concentration at half of the fitted maximal effect; on the % scale 0 is the no-effect control and ±100 the full control effect; nearly all actives have a fitted effect of over 55% in size
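Fluorescence dequenching readout, ex 525 nm/em 598 nm, kinetic mode: forked duplex DNA (100 nM final) with adjacent fluorophore and quencher unwound by WRN (20 nM final) with 2 mM ATP. Compound preincubation 15 min, room temperature.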
Pol kappa inh: inhibitors of human DNA polymerase kappa; purified Pol kappa, fluorescent DNA synthesis assay, 10 min; Potency, µM (titrated, usually from 107 µM), inactives show at the highest dose activity, negative = inhibition, most hits filed as inhibitors; Q9UBT6; 400,000 compounds, 0.53% hits; further: potency means the concentration at half of the fitted maximal effect; on the % scale 0 is the no-effect control and ±100 the full control effect
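Here, compound and 10 nM enzyme are combined for 15 min at room temperature; adding 50 nM substrate (final) starts DNA synthesis, tracked by fluorescence at 0 and 10 min against buffer-only wells.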
PI5P4Ka inh: blocks human PI5P4K alpha kinase activity | max response, % | PI5P4Kalpha enzyme, ADP-Glo luminescence, 60 min; active compounds read low | P48426 | 330,000 compounds, 1.2% hits; active means max response of -50% or lower; inconclusive means between -30% and -50%; inactive means -30% or higher; further: value at the top dose of about 77 µM; on the % scale 0 is the no-effect control and ±100 the full control effect
Target sequence (P48426 whole entry, looked up): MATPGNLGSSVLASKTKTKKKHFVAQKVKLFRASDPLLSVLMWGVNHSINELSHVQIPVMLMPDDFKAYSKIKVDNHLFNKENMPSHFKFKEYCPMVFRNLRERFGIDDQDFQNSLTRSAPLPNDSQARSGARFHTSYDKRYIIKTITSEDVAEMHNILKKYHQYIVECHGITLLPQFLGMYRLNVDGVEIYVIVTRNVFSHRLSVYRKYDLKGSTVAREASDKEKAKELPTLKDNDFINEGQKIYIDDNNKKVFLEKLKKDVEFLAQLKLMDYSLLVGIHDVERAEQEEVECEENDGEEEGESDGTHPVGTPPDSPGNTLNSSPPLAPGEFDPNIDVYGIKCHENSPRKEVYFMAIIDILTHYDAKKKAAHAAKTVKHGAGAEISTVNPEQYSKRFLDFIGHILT
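ADP-Glo luminescence end-point after a 60 min room-temperature kinase reaction. PI5P4Kalpha and substrate in HEPES pH 7.4 buffer with EGTA, 0.1% CHAPS and 5% DMSO; ATP at 5 microM final.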
Pol eta inh: DNA polymerase eta (human) inhibition | Potency, µM (series often up to 114 µM), inactives show at the top dose activity change, negative = inhibition, hits mostly inhibitors | 390,000 compounds, 1.2% hits | recombinant Pol eta, fluorescent DNA replication assay; further: potency means the concentration at half of the fitted maximal effect; on the % scale 0 is the no-effect control and ±100 the full control effect
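Fluorescent replication assay: 50 nM final substrate added after a 15 min room-temperature compound preincubation with 10 nM enzyme. Signal taken at 0 min and again at 10 min.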
POLI inh: DNA polymerase iota (human) inhibition | 390,000 compounds, 1% hits | Pol iota fluorescent replication assay, 10 min | AID 588590 | Potency, µM (titrated, usually from 115 µM), for inactives: top-dose activity, negative = inhibition, usual class: inhibitors; further: potency means the concentration at half of the fitted maximal effect
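Fluorescent replication assay read twice, at 0 min and 10 min after adding 50 nM (final) substrate. Enzyme (10 nM) and compounds were first incubated 15 min at room temperature; enzyme-free buffer wells were negative controls.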
Starred values were filed as active, the others as inactive; ? = inconclusive; / = no result given; [ ] = dose if it differs, or a comment. Most compounds without a hit are left out; they make up all but 2.8% or so of the library. Unless noted, the call rests on the fitted dose curve; in most records, active means well fitted curve in the direction sought with a large enough effect; inconclusive means small, poorly fitted or top-dose-only effect, or another doubt; inactive means no such curve, though single readings can be large; an effect the other way counts as inactive or inconclusive.

SMILES | POLB inh | WRN helicase inh | Pol kappa inh | PI5P4Ka inh | Pol eta inh | POLI inh
Oc1cccc(/C=N/N=C/c2cccc(O)c2O)c1O | 0.32µM* | -14%[11.6 µM] | 11µM* | -14 | 2.8µM* | ?
CCOC(=O)c1c(C)[nH]c(CCC(=O)NCc2ccccc2C)c1C | 0% | / | -8%[60.1 µM] | / | -2% | -4%
Cc1oc(-c2ccccc2)nc1C(=O)O | 22% | -1% | -11% | 1 | 9% | 13%
Cc1cc(Cl)cc(Cl)c1OCC(=O)NCc1ccco1 | 40µM* | -4%[11.6 µM] | -43% | ? | 20µM* | ?
COCc1[nH]c(=S)c(C#N)cc1C(=O)OC | 15% | ? | -36% | -62* | -2% | ?
CC1=NN(c2ccccc2C)C(=O)C1 | / | 1%[11.6 µM] | 4% | 0 | -14% | 3.2µM*
COc1ccccc1NC(=O)CN1C(=O)C(c2ccc(F)cc2)=NC12CCCCC2 | -23% | / | -8% | / | / | 21%
CCOC(=O)C1=CN(Cc2ccco2)S(=O)(=O)N(C)C1c1ccc(F)c(Cl)c1 (centres undefined) | / | -5% | 5% | -18 | -19% | -10%
COC(=O)[C@@]12C[C@@H](CC(=O)N3CCN(C(=O)C4CC4)CC3)C(=O)N(CCc3ccc(OC)c(OC)c3)C1=CCC(C)(C)C2 | / | -3% | / | -3 | / | /
CCOC(=O)C1CCCN(C(=O)c2nn(-c3ccc(OC)cc3)c(=O)c3c2c2ccccc2n3C)C1 (centres undefined) | 1% | / | -3% | / | / | -27%
O=[N+]([O-])c1ccc(Cl)c(-c2ccc(/C=N/c3c(-c4ccco4)nc4ccccn34)o2)c1 | 50µM* | -31% | -13% | ? | -22% | ?
COc1ccc(OC)c(C(=O)COC(=O)COc2ccccc2)c1 | / | -25% | -10% | 0 | -9% | 74%
CCN1/C(=C\c2ccc3cc(C)ccc3[n+]2CC)Sc2cc(C)c(C)cc21 | 50µM* | 45µM* | -29% | -12 | ? | /
CC1OC(CC(=O)O)CC2=C1C(=O)c1c(O)cccc1C2=O (centres undefined) | / | 11µM* | -32% | -23 | 25µM* | 3.2µM*
Cc1ccc(Cc2c(C)nc3nc(SCC(=O)NCc4ccco4)nn3c2C)cc1 | 22µM* | -14% | -26% | -17 | ? | ?
Cc1cc(-c2ccc(C)c(S(=O)(=O)N3CCN(c4cccc(C(F)(F)F)c4)CC3)c2)on1 | -21% | / | -10% | / | -23% | 25%
Cc1c(C(=O)N(C)Cc2ccc(F)cc2)sc(=O)n1Cc1ccc(Cl)c(Cl)c1 | / | -5%[57.1 µM] | / | 9 | / | /
N#C/C(=C\c1ccc(-c2cccc([N+](=O)[O-])c2)o1)C(=O)Nc1nc(-c2cccs2)cs1 | 8% | -9% | -6% | -52* | -3% | ?
O=c1c2cc(N3CCOCC3)ccc2[nH]c(=S)n1Cc1ccc(Cl)cc1 | 2% | -7% | -4% | -1 | -6% | -6%
O=C(O)C1Nc2ccccc2C2C=CCC12 (centres undefined) | / | / | 6.3µM* | / | / | 3.5µM*
CCOC(=O)Cc1cn2c(=O)cc(CSCC(=O)Nc3ccc(C)c(C)c3)nc2s1 | ? | -26% | -20% | -28 | 89µM* | ?
CCn1c(=O)c2ccccc2n(Cc2ccccc2C)c1=O | -7% | 8% | -12% | -2 | 4% | 16%
CCOc1ccc(NC(=O)NNC(=O)c2ccc(CC)s2)cc1 | 79µM* | 0%[11.6 µM] | -17% | 5 | -8% | ?
CC1=Nc2cc(C(=O)O)ccc2Sc2ccc(Br)cc21 | 1% | -8%[57.1 µM] | ? | -16 | 50µM* | ?
COc1ccccc1NC(=O)c1cc2cc(Br)ccc2cc1O | 22µM* | -27% | 2% | ? | ? | -13%
SMILES | POLB inh | WRN helicase inh | Pol kappa inh | PI5P4Ka inh | Pol eta inh | POLI inh
N#CCCSCc1ccc2oc(C(=O)O)cc2c1 | -1% | -8% | -5% | / | -1% | 4%
Oc1c(Cl)cc(Cl)cc1/C=N/NC(=S)NC1CC2C=CC1C2 (centres undefined) | 0% | -26% | -8% | -61* | -3% | ?
CCOC(=O)C1=C(c2ccccc2)N=c2s/c(=C\c3cc(OC)c(OC)c(OC)c3)c(=O)n2C1c1cccs1 (centres undefined) | 3% | -22% | -18% | / | -12% | ?
O=C(NCc1ccco1)c1ccc(Cn2cc([N+](=O)[O-])cn2)o1 | 3% | 1% | -13% | / | 0% | 11%
[O-][n+]1cccc(CO)c1 | / | / | -10%[19.4 µM] | / | / | /
COc1ccc(OC)c(/C=C(\C#N)c2nc(-c3ccc(F)cc3)cs2)c1 | 6% | / | -20%[60.1 µM] | / | ? | 5%
Cc1cc(C)c2c(NC(=O)c3ccccc3Cl)c(C(=O)NCc3ccc(Cl)cc3)sc2n1 | 22µM* | / | -16% | / | / | -20%
CCCCCNC(=O)C(c1ccc(C(F)(F)F)cc1)n1c(=O)c(-c2ccco2)nc2ccccc21 (centres undefined) | / | 0% | / | -60* | / | /
CCCC1Nc2ccc(C(=O)O)cc2C2C=CCC12 (centres undefined) | 35µM* | ? | 35µM* | -28 | 8.9µM* | 18µM*
CS(=O)(=O)N1CCN(Cc2cc3nc(-c4cccc5[nH]ncc45)nc(N4CCOCC4)c3s2)CC1 | / | / | 1%[229 µM] | / | / | -18%[229 µM]
Cc1ccc(N=C2NC(=O)CC(C(=O)Nc3cc(C(F)(F)F)ccc3Cl)S2)cc1 (centres undefined) | 3% | / | -6% | / | 10% | 12%
O=C1c2c([N+](=O)[O-])cc([N+](=O)[O-])cc2S(=O)N1Cc1ccccc1 (centres undefined) | 7% | -27% | -5% | -60* | 2% | -19%
Cc1c([N+](=O)[O-])cc(S(=O)(=O)Nc2ccc(-c3ccc(N4CCCC4)nn3)cc2)cc1[N+](=O)[O-] | / | -5%[11.6 µM] | -32% | ? | 18µM* | ?
Cc1cc(C)cc(NC(=O)Nc2ccc(NC(=O)c3ccccc3O)cc2)c1 | 35µM* | -4% | -10% | -4 | -16% | 0%
COC(=O)N/N=C(C)/C=C/c1ccccc1 | / | -24% | ? | 4 | -4% | 89µM*
Cc1ccc(-c2ccc(=O)n(CC(=O)N3CCN(c4cccc(C)c4)C(C)C3)n2)cc1 (centres undefined) | 4% | -7% | -12% | / | -18% | 79µM*
COc1ccc(CNC(=O)Nc2cc(C)cc(C)c2)cc1 | 32µM* | 0% | -1% | 5 | -1% | 20%
Cc1cccc(-n2nc3c(c2NC(=O)c2ccco2)CSC3)c1C | ? | 45µM* | 28µM* | / | 13µM* | 14µM*
Cc1occc1C(=O)NCc1ccco1 | 32µM* | -14% | -30% | ? | ? | ?
COc1ccc(NC(=O)CC2C(=O)N(c3cccc(OC)c3)C(=O)N2Cc2cccnc2)cc1 (centres undefined) | ? | / | -14% | / | -15% | 21%
Cc1ccc(CNC(=O)CSc2nc3[nH]ncc3c(=O)[nH]2)cc1 | 19% | 11% | -1% | 5 | -18% | 175%
Nc1cccnc1S(=O)(=O)c1cccc(C(F)(F)F)c1 | / | -8% | -8% | 1 | 3% | 37%
